# Legend:
# Assay in all cases: DAPPL (digital affinity profiling via proximity ligation, sequencing); 10 mM Tris-HCl pH 7.5, 50 mM NaCl, 1 mM DTT, 4% glycerol, room temperature, 30 min; GST-TFs on glutathione beads, 16-mer random dsDNA library, 0.1% formaldehyde crosslink after washing; high values mean tight binding
# Details in all cases: protein: recombinant; tags: N-terminal GST; dsDNA, one strand shown
# FLI1 = target: T1, FLI1 (Homo sapiens, UniProt Q01543 1-452)
# T1 sequence: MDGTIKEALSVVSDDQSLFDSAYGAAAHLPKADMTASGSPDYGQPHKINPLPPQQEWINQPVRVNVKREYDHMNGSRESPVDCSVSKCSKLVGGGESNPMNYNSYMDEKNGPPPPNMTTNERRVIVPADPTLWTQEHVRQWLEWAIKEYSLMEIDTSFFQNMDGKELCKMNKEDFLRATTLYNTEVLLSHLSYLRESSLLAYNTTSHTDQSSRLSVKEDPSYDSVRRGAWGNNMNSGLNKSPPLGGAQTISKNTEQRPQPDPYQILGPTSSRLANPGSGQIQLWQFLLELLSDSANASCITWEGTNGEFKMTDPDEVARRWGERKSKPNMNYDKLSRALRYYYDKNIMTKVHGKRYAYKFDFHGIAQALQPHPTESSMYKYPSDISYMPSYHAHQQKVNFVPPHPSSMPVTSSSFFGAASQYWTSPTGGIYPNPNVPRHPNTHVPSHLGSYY
# Procedure, shortened: (§1)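 Each value of binding signal is a hexamer's read frequency for a factor divided by the same hexamer's frequency in the tag-only sample. Barcoded, bead-captured GST fusions of human transcription factors made in yeast were pooled with that sample and incubated with 200 nmole of a random double-stranded 16-mer DNA library in Tris/NaCl/DTT/glycerol buffer at room temperature for 30 min. Washing, 0.1% formaldehyde crosslinking, proximity ligation, PCR and Illumina NextSeq500 sequencing followed.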
# ELK1 = target: T2, ELK1 (Homo sapiens, UniProt P19419 1-428)
# T2 sequence: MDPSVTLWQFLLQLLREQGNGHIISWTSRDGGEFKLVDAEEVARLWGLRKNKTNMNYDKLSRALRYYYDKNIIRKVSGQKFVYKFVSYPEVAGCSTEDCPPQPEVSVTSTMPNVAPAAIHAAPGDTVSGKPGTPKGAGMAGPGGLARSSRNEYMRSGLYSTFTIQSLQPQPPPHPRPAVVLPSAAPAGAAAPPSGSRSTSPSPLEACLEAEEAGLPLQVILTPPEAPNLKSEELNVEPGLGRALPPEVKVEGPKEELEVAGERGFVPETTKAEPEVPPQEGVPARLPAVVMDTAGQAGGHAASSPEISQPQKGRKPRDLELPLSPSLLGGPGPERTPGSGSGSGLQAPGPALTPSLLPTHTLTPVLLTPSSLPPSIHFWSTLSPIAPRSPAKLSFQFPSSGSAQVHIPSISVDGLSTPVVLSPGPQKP
# Procedure, shortened: as §1
# GABPA = target: T3, GABPA (Homo sapiens, UniProt Q06546 1-454)
# T3 sequence: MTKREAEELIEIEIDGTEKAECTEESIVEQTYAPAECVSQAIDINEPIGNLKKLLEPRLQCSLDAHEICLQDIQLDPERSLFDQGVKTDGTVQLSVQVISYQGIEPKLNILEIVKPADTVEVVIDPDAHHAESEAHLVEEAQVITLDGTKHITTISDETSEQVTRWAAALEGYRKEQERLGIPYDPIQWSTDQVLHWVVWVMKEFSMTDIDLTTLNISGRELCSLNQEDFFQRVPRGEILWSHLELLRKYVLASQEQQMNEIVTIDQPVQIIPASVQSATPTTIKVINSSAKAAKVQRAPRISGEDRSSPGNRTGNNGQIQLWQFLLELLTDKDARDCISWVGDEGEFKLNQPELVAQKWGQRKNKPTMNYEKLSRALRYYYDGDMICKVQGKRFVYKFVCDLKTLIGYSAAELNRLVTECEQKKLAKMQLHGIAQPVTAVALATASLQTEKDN
# Procedure, shortened: as §1
# ERG = target: T4, ERG (Homo sapiens, UniProt P11308 1-479)
# T4 sequence: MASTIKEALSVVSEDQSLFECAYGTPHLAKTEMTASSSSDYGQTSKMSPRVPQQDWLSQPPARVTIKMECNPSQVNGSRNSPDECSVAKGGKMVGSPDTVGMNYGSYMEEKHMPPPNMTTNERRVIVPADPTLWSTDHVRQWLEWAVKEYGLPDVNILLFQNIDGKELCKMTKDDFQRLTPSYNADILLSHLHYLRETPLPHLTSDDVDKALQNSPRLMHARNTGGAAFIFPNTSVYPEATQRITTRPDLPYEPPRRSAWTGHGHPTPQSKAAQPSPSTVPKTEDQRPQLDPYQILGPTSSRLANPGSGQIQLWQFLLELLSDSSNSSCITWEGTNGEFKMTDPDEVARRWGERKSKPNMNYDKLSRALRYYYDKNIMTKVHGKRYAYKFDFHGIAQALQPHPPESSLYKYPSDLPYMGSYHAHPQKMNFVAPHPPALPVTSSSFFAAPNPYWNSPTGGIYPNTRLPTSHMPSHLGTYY
# Procedure, shortened: as §1
# ELF1 = ELF1 (Homo sapiens, UniProt P32519 1-619)
# Chain of ELF1 (P32519 whole entry): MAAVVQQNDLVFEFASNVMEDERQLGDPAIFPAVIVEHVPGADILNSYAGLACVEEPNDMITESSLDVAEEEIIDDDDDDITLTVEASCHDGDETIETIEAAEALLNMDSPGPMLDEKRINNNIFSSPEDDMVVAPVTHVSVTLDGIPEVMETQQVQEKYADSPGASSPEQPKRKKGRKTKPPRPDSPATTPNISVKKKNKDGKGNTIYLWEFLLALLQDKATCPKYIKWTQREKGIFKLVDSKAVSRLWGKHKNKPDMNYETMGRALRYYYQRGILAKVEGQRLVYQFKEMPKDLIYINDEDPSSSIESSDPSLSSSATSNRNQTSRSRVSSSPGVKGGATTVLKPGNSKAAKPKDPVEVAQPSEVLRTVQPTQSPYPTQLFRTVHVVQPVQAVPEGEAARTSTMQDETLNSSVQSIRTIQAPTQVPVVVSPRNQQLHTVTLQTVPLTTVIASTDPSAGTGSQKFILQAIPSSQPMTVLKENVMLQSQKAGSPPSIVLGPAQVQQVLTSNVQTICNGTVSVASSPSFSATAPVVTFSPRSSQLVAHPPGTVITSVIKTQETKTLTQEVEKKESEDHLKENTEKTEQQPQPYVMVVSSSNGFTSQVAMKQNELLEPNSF
# Procedure, shortened: as §1
# EHF = target: T5, EHF (Homo sapiens, UniProt Q9NZC4 1-300)
# T5 sequence: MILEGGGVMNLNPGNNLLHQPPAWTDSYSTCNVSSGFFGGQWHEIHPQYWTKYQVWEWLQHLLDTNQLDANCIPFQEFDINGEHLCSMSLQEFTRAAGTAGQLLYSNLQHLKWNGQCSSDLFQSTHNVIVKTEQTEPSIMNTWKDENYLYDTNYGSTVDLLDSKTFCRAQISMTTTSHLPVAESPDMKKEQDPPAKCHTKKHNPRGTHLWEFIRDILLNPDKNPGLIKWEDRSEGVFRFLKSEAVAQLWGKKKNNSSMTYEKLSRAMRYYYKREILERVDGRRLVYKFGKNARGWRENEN
# Procedure, shortened: as §1
# SPI1 = SPI1 (Homo sapiens, UniProt P17947 1-270)
# Procedure, shortened: as §1
# SPIB = SPIB (Homo sapiens, UniProt Q01892 1-262)
# Chain of SPIB (Q01892 whole entry): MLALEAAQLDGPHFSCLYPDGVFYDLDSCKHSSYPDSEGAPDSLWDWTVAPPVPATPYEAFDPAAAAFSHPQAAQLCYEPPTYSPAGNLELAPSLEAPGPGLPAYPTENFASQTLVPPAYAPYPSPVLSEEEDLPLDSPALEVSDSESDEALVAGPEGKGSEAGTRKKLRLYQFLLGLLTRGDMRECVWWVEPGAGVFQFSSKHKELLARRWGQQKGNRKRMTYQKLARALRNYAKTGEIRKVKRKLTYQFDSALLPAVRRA
# Procedure, shortened: as §1
# ELK3 = target: T6, ELK3 (Homo sapiens, UniProt P41970 1-407)
# T6 sequence: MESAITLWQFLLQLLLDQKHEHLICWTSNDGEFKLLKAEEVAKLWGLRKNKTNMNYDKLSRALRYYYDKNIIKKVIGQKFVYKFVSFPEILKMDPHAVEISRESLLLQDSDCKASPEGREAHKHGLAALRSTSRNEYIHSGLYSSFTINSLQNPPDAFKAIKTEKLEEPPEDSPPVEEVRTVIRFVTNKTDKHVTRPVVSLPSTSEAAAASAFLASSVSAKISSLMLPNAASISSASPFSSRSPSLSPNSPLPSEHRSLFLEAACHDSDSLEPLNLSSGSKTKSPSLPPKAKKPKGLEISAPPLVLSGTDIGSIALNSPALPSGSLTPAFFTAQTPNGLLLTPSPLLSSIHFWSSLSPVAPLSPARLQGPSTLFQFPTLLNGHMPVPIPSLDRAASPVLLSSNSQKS
# Procedure, shortened: as §1
# FEV = target: T7, FEV (Homo sapiens, UniProt Q99581 1-238)
# T7 sequence: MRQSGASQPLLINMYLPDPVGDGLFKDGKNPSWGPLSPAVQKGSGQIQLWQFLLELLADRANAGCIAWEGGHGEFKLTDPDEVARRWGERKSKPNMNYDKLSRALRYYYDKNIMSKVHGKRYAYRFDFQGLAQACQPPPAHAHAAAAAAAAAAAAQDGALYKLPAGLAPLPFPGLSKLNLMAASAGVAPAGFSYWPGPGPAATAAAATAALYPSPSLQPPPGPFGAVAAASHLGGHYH
# Procedure, shortened: as §1
# ETV5 = ETV5 (Homo sapiens, UniProt P41161 1-510)
# Chain of ETV5 (P41161 whole entry): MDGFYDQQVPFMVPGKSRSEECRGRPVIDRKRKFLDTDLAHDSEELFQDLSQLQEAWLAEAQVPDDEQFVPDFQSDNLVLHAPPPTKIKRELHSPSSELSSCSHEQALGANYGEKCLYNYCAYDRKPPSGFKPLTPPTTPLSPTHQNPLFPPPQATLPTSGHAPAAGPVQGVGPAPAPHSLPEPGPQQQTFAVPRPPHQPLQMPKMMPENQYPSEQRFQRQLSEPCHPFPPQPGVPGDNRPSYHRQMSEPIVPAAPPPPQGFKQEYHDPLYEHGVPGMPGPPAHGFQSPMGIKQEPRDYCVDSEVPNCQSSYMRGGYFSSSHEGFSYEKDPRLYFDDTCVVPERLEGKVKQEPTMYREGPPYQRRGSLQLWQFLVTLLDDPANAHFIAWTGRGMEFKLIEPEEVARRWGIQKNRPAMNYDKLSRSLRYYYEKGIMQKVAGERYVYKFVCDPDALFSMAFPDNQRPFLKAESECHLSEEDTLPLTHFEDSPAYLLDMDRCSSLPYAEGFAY
# Procedure, shortened: as §1
# SPIC = target: T8, SPIC (Homo sapiens, UniProt Q8N5J4 1-248)
# T8 sequence: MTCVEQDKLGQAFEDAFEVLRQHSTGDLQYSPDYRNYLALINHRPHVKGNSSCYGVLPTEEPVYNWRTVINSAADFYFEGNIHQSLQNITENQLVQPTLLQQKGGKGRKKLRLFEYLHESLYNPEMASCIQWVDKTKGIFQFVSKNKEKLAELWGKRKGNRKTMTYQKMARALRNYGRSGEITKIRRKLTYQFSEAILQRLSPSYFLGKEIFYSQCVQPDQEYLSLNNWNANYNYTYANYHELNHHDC
# Procedure, shortened: as §1
# ELF4 = ELF4 (Homo sapiens, UniProt Q99607 1-663)
# Chain of ELF4 (Q99607 whole entry): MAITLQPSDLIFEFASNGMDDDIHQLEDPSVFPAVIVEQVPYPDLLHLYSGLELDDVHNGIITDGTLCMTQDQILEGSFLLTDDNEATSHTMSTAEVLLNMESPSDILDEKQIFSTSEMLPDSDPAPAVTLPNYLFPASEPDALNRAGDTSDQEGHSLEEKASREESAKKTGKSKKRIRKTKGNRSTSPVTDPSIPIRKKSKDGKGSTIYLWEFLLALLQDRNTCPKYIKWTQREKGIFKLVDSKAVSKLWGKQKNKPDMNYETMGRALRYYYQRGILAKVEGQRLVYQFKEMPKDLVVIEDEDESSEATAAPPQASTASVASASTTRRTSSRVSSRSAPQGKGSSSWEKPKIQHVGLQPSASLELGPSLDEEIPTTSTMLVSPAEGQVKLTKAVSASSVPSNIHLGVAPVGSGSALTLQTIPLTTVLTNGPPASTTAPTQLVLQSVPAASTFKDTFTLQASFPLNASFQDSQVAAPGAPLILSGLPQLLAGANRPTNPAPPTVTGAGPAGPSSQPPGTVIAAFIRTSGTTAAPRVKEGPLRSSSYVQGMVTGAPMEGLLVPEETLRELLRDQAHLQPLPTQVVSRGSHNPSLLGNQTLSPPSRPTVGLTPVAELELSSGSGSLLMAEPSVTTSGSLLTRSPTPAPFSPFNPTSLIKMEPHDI
# Procedure, shortened: as §1
# ELK4 = target: T9, ELK4 (Homo sapiens, UniProt P28324-2 1-405)
# T9 sequence: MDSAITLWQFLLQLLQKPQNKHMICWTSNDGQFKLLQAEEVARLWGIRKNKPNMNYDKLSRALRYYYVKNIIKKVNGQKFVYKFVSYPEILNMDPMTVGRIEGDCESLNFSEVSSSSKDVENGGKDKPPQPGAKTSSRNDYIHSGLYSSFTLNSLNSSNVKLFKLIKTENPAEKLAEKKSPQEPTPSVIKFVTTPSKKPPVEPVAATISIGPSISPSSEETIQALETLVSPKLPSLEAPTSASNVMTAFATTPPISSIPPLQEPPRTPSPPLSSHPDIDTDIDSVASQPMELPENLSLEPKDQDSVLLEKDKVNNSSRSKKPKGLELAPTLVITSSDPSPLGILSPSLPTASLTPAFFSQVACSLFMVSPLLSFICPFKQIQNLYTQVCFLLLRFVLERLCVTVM
# Procedure, shortened: as §1
# ETV2 = target: T10, ETV2 (Homo sapiens, UniProt O00321 1-342)
# T10 sequence: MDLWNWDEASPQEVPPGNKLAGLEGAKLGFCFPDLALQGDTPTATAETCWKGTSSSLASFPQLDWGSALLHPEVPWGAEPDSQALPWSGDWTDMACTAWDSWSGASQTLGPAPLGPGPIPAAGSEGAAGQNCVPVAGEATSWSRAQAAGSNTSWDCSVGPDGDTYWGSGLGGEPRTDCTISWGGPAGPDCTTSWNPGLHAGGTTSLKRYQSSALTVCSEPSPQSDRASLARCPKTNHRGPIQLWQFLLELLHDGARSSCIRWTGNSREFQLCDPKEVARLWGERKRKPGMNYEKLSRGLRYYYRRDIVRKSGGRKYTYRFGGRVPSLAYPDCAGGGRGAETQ
# Procedure, shortened: as §1
# ELF3 = target: T11, ELF3 (Homo sapiens, UniProt P78545 1-371)
# T11 sequence: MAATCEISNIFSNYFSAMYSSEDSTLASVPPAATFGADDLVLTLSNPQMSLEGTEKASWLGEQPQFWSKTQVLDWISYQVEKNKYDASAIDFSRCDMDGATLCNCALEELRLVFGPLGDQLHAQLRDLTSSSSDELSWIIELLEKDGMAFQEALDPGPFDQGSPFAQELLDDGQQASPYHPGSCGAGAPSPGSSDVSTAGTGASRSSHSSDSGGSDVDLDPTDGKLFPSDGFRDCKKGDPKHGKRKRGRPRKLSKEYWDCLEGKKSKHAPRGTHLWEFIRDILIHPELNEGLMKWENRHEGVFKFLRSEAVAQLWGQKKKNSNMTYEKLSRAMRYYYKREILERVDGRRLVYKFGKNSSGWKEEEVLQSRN
# Procedure, shortened: as §1
# ETV1 = ETV1 (Homo sapiens, UniProt P50549 1-477)
# Chain of ETV1 (P50549 whole entry): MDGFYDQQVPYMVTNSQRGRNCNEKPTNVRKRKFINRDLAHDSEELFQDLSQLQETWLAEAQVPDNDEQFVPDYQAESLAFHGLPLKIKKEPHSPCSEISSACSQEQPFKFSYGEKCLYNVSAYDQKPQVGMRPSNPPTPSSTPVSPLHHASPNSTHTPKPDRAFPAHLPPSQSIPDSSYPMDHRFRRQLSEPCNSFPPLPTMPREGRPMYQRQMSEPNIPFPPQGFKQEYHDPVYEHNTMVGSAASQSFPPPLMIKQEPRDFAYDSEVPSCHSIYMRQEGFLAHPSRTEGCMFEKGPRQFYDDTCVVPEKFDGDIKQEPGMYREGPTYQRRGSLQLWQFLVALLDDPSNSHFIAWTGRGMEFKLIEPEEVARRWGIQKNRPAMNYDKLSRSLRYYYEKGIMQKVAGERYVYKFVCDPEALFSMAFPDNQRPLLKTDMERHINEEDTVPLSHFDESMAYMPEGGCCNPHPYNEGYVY
# Procedure, shortened: as §1
sequence,measurement,setting,value
CCCATC,binding signal,FLI1,"1.19 fold enrichment (6-mer frequency, TF over GST control)"
same,binding signal,ELK1,"1.18 fold enrichment (6-mer frequency, TF over GST control)"
same,binding signal,GABPA,"1.17 fold enrichment (6-mer frequency, TF over GST control)"
same,binding signal,ERG,"1.11 fold enrichment (6-mer frequency, TF over GST control)"
same,binding signal,ELF1,"1.12 fold enrichment (6-mer frequency, TF over GST control)"
same,binding signal,EHF,"1.17 fold enrichment (6-mer frequency, TF over GST control)"
same,binding signal,SPI1,"1.11 fold enrichment (6-mer frequency, TF over GST control)"
same,binding signal,SPIB,"1.18 fold enrichment (6-mer frequency, TF over GST control)"
same,binding signal,ELK3,"1.21 fold enrichment (6-mer frequency, TF over GST control)"
same,binding signal,FEV,"1.06 fold enrichment (6-mer frequency, TF over GST control)"
same,binding signal,ETV5,"1.16 fold enrichment (6-mer frequency, TF over GST control)"
same,binding signal,SPIC,"1.27 fold enrichment (6-mer frequency, TF over GST control)"
same,binding signal,ELF4,"1.17 fold enrichment (6-mer frequency, TF over GST control)"
same,binding signal,ELK4,"1.3 fold enrichment (6-mer frequency, TF over GST control)"
same,binding signal,ETV2,"1.04 fold enrichment (6-mer frequency, TF over GST control)"
same,binding signal,ELF3,"1.09 fold enrichment (6-mer frequency, TF over GST control)"
same,binding signal,ETV1,"1.18 fold enrichment (6-mer frequency, TF over GST control)"
